# Laboratory results taken from PubChem BioAssay (Tox21).
# Values joined by “and” are separate entries in the source; they are usually repeats but may differ in a detail not shown here. Identical values can stand only once. Results filed as inconclusive are left out. Where a call stands in place of a potency, no number is given. A number with no mark means an inactive call. Active and inactive are the calls of the source. The call rests on the fitted dose curve; in most records, active means well fitted cell-killing curve with a large enough effect in the repeat runs; inconclusive means weak or mixed curves, or effect the other way; inactive means no such curve, though single readings can be large or run the other way.
# Experiment: qHTS assay to identify small molecule antagonists of the progesterone receptor (PR) signaling pathway - cell viability counter screen (AID 1346798); further: nearly all actives have a fitted effect of over 50% in size
# Details: PR-UAS-bla HEK293T viability, CellTiter-Glo luminescence, 16 h; series mostly up to 92.4 µM
# Source text: National Center for Advancing Translational Sciences [NCATS]
# NIH Chemical Genomics Center [NCGC]
# U.S. Environmental Protection Agency [EPA]
# National Institutes of Environmental Health Sciences [NIEHS]
# National Toxicology Program [NTP]
# U.S. Food and Drug Administration [FDA]
# Progesterone receptor (PR), a nuclear hormone receptor, plays an important role in development, metabolic homeostasis and reproduction. It is activated by the steroid hormone progesterone. Endocrine disrupting chemicals (EDCs) and their interactions with steroid hormone receptors like PR causes disruption of normal endocrine function. To identify the compounds that inhibit PR signaling, a PR-UAS-bla GripTite cell line i.e. PR-UAS-bla HEK293T (Invitrogen, Carlsbad, CA, USA) containing a beta-lactamase reporter gene under the control of an UAS response element was used to screen Tox21 10K compound library. The cytotoxicity of the Tox21 compound library against the PR-bla cell line was tested in parallel by measuring the cell viability using CellTiter-Glo assay in the same wells.
# Tox21 Assay Protocol Summary:
# PR-UAS-bla HEK293T cells were dispensed at 3,000 cells/4 uL of assay medium containing 2% charcoal stripped FBS per well into black wall/clear-bottom 1536-well plates using a Multidrop Combi (ThermoFisher Scientific, Waltham, MA) dispenser. After the assay plates were incubated at a 37C and 5% CO2 for 4 hr, 23 nL of compounds dissolved in DMSO, positive controls or DMSO only was transferred to the assay plate by a Pintool station (Kalypsys, San Diego, CA), followed by addition of 1 uL of R5020 in assay medium using a Flying Reagent Dispenser (FRD, Aurora Discovery, San Diego, CA). The plates were incubated at 37C and 5% CO2 for 16 hr. Then 1 uL of LiveBLAzer B/G FRET substrate was added using a Flying Reagent Dispenser, the plates were incubated at room temperature for 2 hours, and fluorescence intensity was measured by an Envision plate reader (PerkinElmer, Shelton, CT). For cell viability readout that measures cytotoxicity, 4 uL/well of CellTiter-Glo reagent was added into the assay plates using a FRD. After 30 min incubation at room temperature, the luminescence intensity in the plates was measured using a ViewLux (PerkinElmer) plate reader.
# Potency means the concentration at half of the fitted maximal effect.
SMILES,Potency,"activity change, negative = cytotoxicity"
O=[N+]([O-])c1c(Cl)c(Cl)cc(Cl)c1Cl,inactive,
c1ccc2c(c1)Sc1ccccc1N2CC1CN2CCC1CC2 (configuration not stated),21.1 µM (active),
O=[N+]([O-])c1ccccc1Cl,inactive,
Cc1ccc2nc3sc(=O)sc3nc2c1,,-19.3% [at 18.9 µM]
Oc1c(Cl)cc(Cl)cc1Cl,inactive,
OC(Cc1ccccc1Cl)(Cn1[nH]cnc1=S)C1(Cl)CC1 (configuration not stated),inactive,
Cc1ccc2ccccc2c1C,inactive,
CN1CSC(=S)N(C)C1,27.2 µM (active) and 21.6 µM (active),
Oc1c(I)cc(I)cc1I,inactive,
O=C(c1ccccc1)C(Cl)Cl,inactive,
ClC1=C(Cl)[C@]2(Cl)[C@@H]3[C@@H](Cl)[C@H]4O[C@H]4[C@@H]3C1(Cl)C2(Cl)Cl,inactive,
CNC(=O)Oc1cc(C)c(SC)c(C)c1,inactive,
ClC(Cl)=C(c1ccc(Cl)cc1)c1ccccc1Cl,inactive,
CCN(CC)C(=O)Cl,inactive,
C[C@]12CC[C@@H](O)C[C@@H]1CC[C@@H]1[C@@H]2CC[C@]2(C)C(=O)CC[C@@H]12,48.6 µM (active),
N#Cc1cc([N+](=O)[O-])ccc1N,inactive,
CC(C)(C)c1ccc(O)cc1,inactive,
Nc1ccc([N+](=O)[O-])cc1,8.63 µM (active),
CO/C=C(/C(=O)OC)c1ccccc1Oc1cc(Oc2ccccc2C#N)ncn1,51.8 µM (active),
Cc1ccc(O)cc1C,inactive,
O=S(=O)(C(Cl)(Cl)Cl)C(Cl)(Cl)Cl,inactive,
CCOC(=O)C(O)(c1ccc(Cl)cc1)c1ccc(Cl)cc1,inactive,
